Our source for the inhibition values is PubChem BioAssay.

Calls of active or inactive are those of the source. No rule for the calls is given here.

As usually defined, the inhibition is the change of the read-out against control, counted positive when it falls.

The target in this assay is Pantothenate synthetase (Mycobacterium tuberculosis (strain ATCC 25618 / H37Rv)) (UniProt P9WIL5). As to the kind of experiment: Recombinant Mtb pantothenate synthetase (PanC) inhibitors, coupled enzyme, confirmatory (AID 375).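 Also: 0% = full reaction with vehicle and 100% = no enzyme background.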 To be noted: coupled enzyme assay; at 10 µM, stronger effect = higher value.
Chain of Pantothenate synthetase (Mycobacterium tuberculosis (strain ATCC 25618 / H37Rv)) (P9WIL5 whole entry, looked up): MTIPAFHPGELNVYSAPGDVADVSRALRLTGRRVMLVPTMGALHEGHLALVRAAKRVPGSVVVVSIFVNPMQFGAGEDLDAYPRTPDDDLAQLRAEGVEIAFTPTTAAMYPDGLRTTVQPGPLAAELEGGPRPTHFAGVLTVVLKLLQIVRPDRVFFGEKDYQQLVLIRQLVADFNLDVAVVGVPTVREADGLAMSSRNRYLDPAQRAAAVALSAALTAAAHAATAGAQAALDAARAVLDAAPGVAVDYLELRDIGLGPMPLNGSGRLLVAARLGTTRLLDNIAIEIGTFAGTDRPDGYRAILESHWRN
As for `Cc1ccc(-n2nc(C)c3cc(C(=O)O)sc32)cc1`, the inhibition was 0% (inactive).

In the case of `COc1ccc2c(c1)C(=NO)c1cc(OC)ccc1-2`, the inhibition was 0% (inactive).

Turning to `CN(C(=O)C1CCOC1)c1nnc(-c2cccnc2)s1` (stereo not given), the inhibition is 0% (inactive).

`Cc1cccc(C2CC(c3ccc(Cl)cc3)Nc3nc(N)nn32)c1` (stereo not given): the inhibition is 0% (inactive).

With `Cc1cccc(C)c1OCc1nnc2c3cnn(C)c3ncn12`, the inhibition was 0% (inactive).

Turning to `COc1ccc(-c2nsc(SCC(=O)Nc3cc(C)on3)n2)cc1`, the inhibition was 0% (inactive).

Regarding `Cc1ccc(-c2nnn(CC(=O)N(CC(=O)NCC3CCCO3)c3ccccc3)n2)o1` (stereo not given), the inhibition was 3% (inactive).

Turning to `N#Cc1nc(-c2ccco2)oc1NCc1ccco1`, the inhibition is 11% (inactive).

With `CCOc1ccc(C(=O)Nc2ccc(N3CCN(C)CC3)cc2)cc1Br`, the inhibition is 0% (inactive).

Turning to `COc1ccc(-c2cc(C(F)(F)F)n3ncc(C(=O)NCC4CCCO4)c3n2)cc1` (stereo not given), the inhibition was 0% (inactive).

For `O=C(OCCCCN1C(=O)c2ccccc2C1=O)c1n[nH]c2ccccc12`, the inhibition is 2% (inactive).

In the case of `COc1ccc(S(=O)(=O)NCc2ccc(C(=O)O)cc2)cc1`, the inhibition was 0% (inactive).

As to `O=C(NCCCNC1CCCCC1)c1ccc(/C=N/O)nc1`, the inhibition is 0% (inactive).

Regarding `COc1ccccc1-c1nnc(SCC(=O)N2CC(C)CC(C)C2)o1` (stereo not given), the inhibition was 4% (inactive).

Take `CSc1ccccc1C(=O)NC1CC2CCC1C2` (stereo not given): the inhibition was 0% (inactive).

For the compound `O=C1CCCC2=C1C(c1cccs1)n1nc(SCc3ccccc3F)nc1N2` (stereo not given), the inhibition was 0% (inactive).

Turning to `CCN(CC)S(=O)(=O)c1ccc(NC(=O)Cn2cnc3ccccc3c2=O)cc1`, the inhibition is 0% (inactive).

Consider `Cc1cc(C)c2nc(N)sc2c1`, for which the inhibition is 0% (inactive).

With `Cc1cc(NC(=O)CCOc2ccccc2)no1`, the inhibition was 0% (inactive).

Turning to `CCN(CC)C(=O)Oc1ccccc1NC(C)=O`, the inhibition was 1% (inactive).

`c1cc(CNc2ccc3c(c2)OCO3)ccn1`: the inhibition is 0% (inactive).

Regarding `COc1ccc(Cc2noc(-c3ccc(C)cc3)n2)cc1`, the inhibition is 0% (inactive).

For the compound `CCc1cc2c(=O)c(-c3ccc4c(c3)OCCO4)coc2cc1OC(=O)c1ccco1`, the inhibition was 0% (inactive).

`O=C(Nc1ccc(Cl)cn1)c1cccnc1`: the inhibition is 0% (inactive).

For `COc1ccccc1CNC(=O)C1CCCN(S(=O)(=O)c2cnc[nH]2)C1` (stereo not given), the inhibition was 0% (inactive).

With `CC1CC(=O)c2cnc(NCC3CCCO3)nc2C1` (stereo not given), the inhibition was 3% (inactive).

On to `Cc1cc(C)nc(N2CCC(C(=O)Nc3ccc4c(c3)CCC4)CC2)n1`, for which the inhibition is 5% (inactive).

Turning to `CC1(C)CC(=O)C2=C(C1)NC(=O)CC2c1ccc(N(CCC#N)CCC#N)cc1` (stereo not given), the inhibition is 9% (inactive).

For `CC(C)CC(c1nnnn1C(C)(C)C)N1CCN(C2CCCC2)CC1` (stereo not given), the inhibition is 0% (inactive).

Turning to `COC(=O)c1ccccc1NC(=O)c1noc2c1CC(C(C)(C)C)CC2` (stereo not given), the inhibition was 2% (inactive).

Regarding `C=CCSC1=C(C#N)C(c2ccccc2C)CC(=O)N1` (stereo not given), the inhibition was 0% (inactive).

Turning to `COc1ccc(N(C)C(=O)CCS(=O)(=O)c2cccc3nonc23)cc1`, the inhibition is 1% (inactive).

On to `CNC(=O)c1ccsc1NC(=O)c1ccccc1`, for which the inhibition was 4% (inactive).

As to `CCN1C(=O)CC(C(=O)Nc2ccc(F)cc2)SC1=Nc1ccc2c(c1)OCO2` (stereo not given), the inhibition was 6% (inactive).

For `CCN(CC)c1ccc(-c2c(C#N)c(N)nc(OC)c2C#N)cc1`, the inhibition was 0% (inactive).

As to `CCNC(=O)CC1C(=O)N(c2ccccc2)C(=O)N1Cc1ccc(OC)cc1` (stereo not given), the inhibition was 0% (inactive).

As to `COc1ccc(C2/C(=C(/O)c3cnn(-c4ccccc4)c3C)C(=O)C(=O)N2CCN(C)C)cc1OC` (stereo not given), the inhibition was 3% (inactive).

On to `NC(=O)C1CCN(C(=S)c2cccs2)CC1`, for which the inhibition is 0% (inactive).

As to `COc1ccc2cc3cc(C(=O)NCC4CCCO4)oc3nc2c1` (stereo not given), the inhibition is 3% (inactive).

As to `CC(=O)Nc1ccc(NC2=CC(=O)CC(C)(C)C2)cc1`, the inhibition was 4% (inactive).
